Here are results for 9 compounds from PubChem BioAssay (NCI).

Several values for one entry are separate records, joined by “and”; a condition that tells them apart may be missing. Identical values can stand only once. The panel holds about 83,000 compounds, 20% with a hit somewhere; the sample as a whole holds those more often.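 Results are percent growth after 48 hours of single-concentration exposure. 100 means growth as in untreated cells, lower positive values show inhibition; negative values down to -100 show cell death.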 Activity calls are given as the source filed them. How the source made its calls: active means growth percent below 10; inactive means the rest.

Test systems include T-47D breast; BT-549 breast; MDA-MB-435 melanoma; MCF7 breast; HCT-116 colon; HCC-2998 colon; KM12 colon; SW-620 colon.
Common to all, as to experiment: NCI-60 one-dose screen, 48 h (100 = growth as untreated, 0 = no growth, -100 = all killed)
Holding throughout (conditions): 10 µM unless noted

`CC(=O)Nc1ccc(O)cc1`: the growth is 116% (inactive) and 103% (inactive) and 93.9% (inactive) in the assay with T-47D breast; 94.3% (inactive) and 78.1% (inactive) and 101% (inactive) in the assay on BT-549 breast; 105% (inactive) and 109% (inactive) and 110% (inactive) in the assay on MDA-MB-435 melanoma; 100% (inactive) and 68.3% (inactive) and 107% (inactive) with MCF7 breast; 100% (inactive) and 120% (inactive) and 104% (inactive) in the assay with HCT-116 colon; 102% (inactive) and 68.4% (inactive) and 110% (inactive) with HCC-2998 colon. Also, the growth with KM12 colon is 99.4% (inactive) and 38.3% (inactive) and 107% (inactive).

With `CNC(=O)c1cc(Oc2ccc(NC(=O)Nc3ccc(Cl)c(C(F)(F)F)c3)cc2)ccn1`, the growth with T-47D breast was -8.57% (active) and 7.49% (active); in the assay on BT-549 breast it was -1.7% (active) and 24.4% (inactive); in the assay on MDA-MB-435 melanoma, -27.3% (active) and -35.2% (active); in the assay with SW-620 colon, 13.5% (inactive) and 5.39% (active); in the assay with MCF7 breast, 2.9% (active) and 3.7% (active); in the assay on HCC-2998 colon, -25.4% (active). For the same compound, the growth with KM12 colon was 2.65% (active) and -14.7% (active).

In the case of `O=C(/C=C\c1ccnc2ccccc12)c1ccc([N+](=O)[O-])cc1`, the growth in the assay with T-47D breast is 70.3% (inactive) and 59.3% (inactive); in the assay on BT-549 breast, 80.4% (inactive) and 77.9% (inactive); with MDA-MB-435 melanoma, 93.2% (inactive) and 46.5% (inactive); in the assay with SW-620 colon, 80.6% (inactive) and 6.55% (active); in the assay on MCF7 breast it was 75.8% (inactive) and 25.4% (inactive); in the assay on HCC-2998 colon, 82.7% (inactive). Besides, the growth in the assay on KM12 colon was 83.3% (inactive) and 33.1% (inactive).

With `CCOC(=O)Nc1nc2ccccc2[nH]1`, the growth in the assay on BT-549 breast was 105% (inactive) and 11.7% (inactive); in the assay with MDA-MB-435 melanoma it was 96.1% (inactive) and -30% (active); in the assay with SW-620 colon, 108% (inactive) and 12% (inactive); in the assay with MCF7 breast it was 113% (inactive) and 17.8% (inactive); in the assay with HCT-116 colon, 106% (inactive) and 23% (inactive); with HCC-2998 colon, 108% (inactive) and -9.87% (active). Moreover, the growth in the assay on KM12 colon was 106% (inactive) and 26.2% (inactive).

As for `CC1CCCc2sc3nc(NNC(=O)c4cnccn4)n(-c4ccccc4)c(=O)c3c21` (stereo unspecified), the growth in the assay with BT-549 breast is 12.8% (inactive); with MDA-MB-435 melanoma, 27.9% (inactive) and 21.5% (inactive); with SW-620 colon, 23.7% (inactive) and 19.7% (inactive); in the assay with MCF7 breast, 6.57% (active) and 0.695% (active); in the assay on HCT-116 colon, 7.09% (active) and -13.3% (active); with HCC-2998 colon it was 34.2% (inactive) and 40.9% (inactive). Moreover, in the assay on KM12 colon, the growth is 20% (inactive) and 19.2% (inactive).

With `CC1=C(/C=C/C(C)=C/C=C/C(C)=C/C(=O)O)C(C)(C)CCC1`, the growth was 63.4% (inactive) and 86.2% (inactive) and 77.1% (inactive) in the assay on T-47D breast; 100% (inactive) and 84.9% (inactive) and 99.2% (inactive) with BT-549 breast; 92.3% (inactive) and 90.7% (inactive) and 107% (inactive) in the assay with MDA-MB-435 melanoma; 68.6% (inactive) and 67.4% (inactive) and 73.2% (inactive) with MCF7 breast; 108% (inactive) and 111% (inactive) and 105% (inactive) in the assay with HCC-2998 colon; 94.7% (inactive) and 105% (inactive) and 102% (inactive) with KM12 colon.

For the compound `O=C(Nc1ccc([N+](=O)[O-])cc1Cl)c1cc(Cl)ccc1O`, the growth in the assay with BT-549 breast was -35.7% (active) and -74.7% (active); in the assay on MDA-MB-435 melanoma it was -20% (active) and -17.3% (active); in the assay with SW-620 colon, 0.797% (active) and 1.64% (active); in the assay on MCF7 breast, 3.12% (active); in the assay on HCT-116 colon, -45.4% (active) and -78.2% (active); in the assay on HCC-2998 colon it was -23.1% (active) and -28.9% (active). Moreover, in the assay with KM12 colon, the growth was -58.1% (active) and -25.8% (active).

With `CCN(CC)CCCC(CNc1ccnc2cc(Cl)ccc12)c1ccc(Cl)cc1` (stereo unspecified), the growth in the assay with BT-549 breast was 10.4% (inactive) and -11.4% (active); with MDA-MB-435 melanoma it was -93.3% (active) and -61.5% (active); with SW-620 colon it was 6.45% (active) and -100% (active); in the assay on MCF7 breast, -31.8% (active) and 70.3% (inactive); in the assay with HCT-116 colon, -15.1% (active) and -20.3% (active); in the assay on HCC-2998 colon, -76.8% (active) and -93.6% (active). For the same compound, in the assay on KM12 colon, the growth was 1.49% (active) and 33.3% (inactive).

`CN(C)CCC(=O)c1ccc(Cl)cc1`: the growth in the assay on T-47D breast is 110% (inactive) and 97.4% (inactive); in the assay on BT-549 breast, 107% (inactive) and 98.8% (inactive); in the assay on MDA-MB-435 melanoma, 113% (inactive) and 110% (inactive); in the assay with MCF7 breast, 90.6% (inactive) and 86.2% (inactive); in the assay with HCT-116 colon it was 101% (inactive) and 102% (inactive); in the assay with KM12 colon, 108% (inactive) and 109% (inactive).
